From PubChem
Rows were chosen to be rich in hits. Some 19% of all compounds tested hit in one or more screens of this group.
Cycloheximide cs = counter-screen hit for Shiga toxin inhibitors, cycloheximide; 300,000 compounds, 12% hits; max response, %; cell reporter, cycloheximide protein synthesis inhibition counterscreen; in the data active = max response mostly above about 13%, no sharp cut-off; inactive = mostly below about 14%; also: read at 38.3 µM for the half of the compounds with a filed dose; 0% is about no effect
SARS PLP yeast = blocks SARS-CoV papain-like protease in a yeast assay; S. cerevisiae expressing SARS-CoV PLpro, growth rescue; Potency, µM (doses to about 32.9 µM), for inactives: at the highest dose activity, positive = growth rescue, most hits filed as activators; 330,000 compounds, 0.19% hits; AID 485353; calls by dose curve; also: potency is read from the fitted curve at half-maximal effect; 0% is about no effect; nearly all actives have a fitted effect of over 55% in size
Pf growth 96h = inhibits malaria parasite growth, 96 h; P. falciparum luciferase reporter growth, 96 h; Potency, µM (top dose mostly 28.7 µM), for inactives: at the highest dose activity change, negative = inhibition, usual class: inhibitors; 320,000 compounds, 6.9% hits; AID 504834; also: potency is read from the fitted curve at half-maximal effect; % is scaled to controls: 0 for no effect and ±100 for the full control effect
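Erythrocytes infected with luciferase-expressing P. falciparum were dispensed at 2% hematocrit and 0.05% parasitemia (final), then incubated with compounds 96 hours at 37 C in 5% CO2. Luminescence after detection reagent addition reported growth.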
Pf growth 48h = inhibits P. falciparum growth in the first generation, 48 h | P. falciparum luciferase growth in erythrocytes, 48 h | Potency, µM (doses to about 28.7 µM), inactives show top-dose activity change, negative = inhibition, hits mostly inhibitors | 310,000 compounds, 5.9% hits; also: potency is read from the fitted curve at half-maximal effect; % is scaled to controls: 0 for no effect and ±100 for the full control effect
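Erythrocytes infected with P. falciparum carrying an integrated firefly luciferase reporter (2% hematocrit, 0.1% parasitemia final) were exposed to compounds in RPMI 1640 with 0.5% Albumax at 37 C, 5% CO2. Growth inhibition was scored as reduced luminescence.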
Shiga inhibitor = blocks Shiga toxin action in Vero cells; inhibition, % at 38.7 µM; 290,000 compounds, 9.2% hits; Vero cells, Shiga toxin protein synthesis inhibition reporter; AID 2315; in the data active = inhibition mostly above about 28%, no sharp cut-off; inactive = mostly below about 43%; also: 0% is about no effect
AMA1 RON2 block = AMA1-RON2 (P. falciparum) interaction inhibition; AlphaScreen AMA1-biotinylated RON2 peptide binding; Potency, µM (series often up to 58.2 µM), for inactives: at the highest dose activity change, negative = inhibition, hits mostly inhibitors; 360,000 compounds, 0.2% hits;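 also: potency is read from the fitted curve at half-maximal effect; 0% = vehicle wells and -100% = peptide control; nearly all actives have a fitted effect of over 45% in size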
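AMA1 (3D7) with his tag at 25 nM final met compounds first, then biotinylated RON2 peptide at 25 nM; detection used donor plus acceptor beads, 10 µg/mL apiece, read by AlphaScreen after 30 min at room temperature.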
An asterisk follows results filed as active; ? = inconclusive; · = not tested or not shown; [ ] = dose if it differs, or a comment. Unless noted, calls follow the shape of the dose curve; as a rule, active = well fitted curve in the direction sought with a large enough effect; inconclusive = small, poorly fitted or top-dose-only effect, or another doubt; inactive = no such curve, though single readings can be large; an effect the other way counts as inactive or inconclusive.

SMILES	Cycloheximide cs	SARS PLP yeast	Pf growth 96h	Pf growth 48h	Shiga inhibitor	AMA1 RON2 block
O=C(O)CN1C(c2ccccc2)=Nc2ccc(Br)cc2C1c1ccccc1 (stereo not drawn)	-1	0%	0%	-27%	16	2%
CC(C)C[C@H](NC(=O)c1nc[nH]c1C(=O)N[C@@H](CC(C)C)C(=O)OC(C)(C)C)C(=O)OC(C)(C)C	-2	-4%	8.3µM*	6.6µM*	-5	187%
CC(C)(C)c1cc(-c2ccccc2)no1	-2	1%	48%	4%	-5	0%
Nc1ccccc1Sc1nc2ccccc2[nH]1	23*	-6%	?	?	59*	71%
CN(C)C(=S)SCC(=O)NC(=O)NC(C)(C)C	3	2%	23%	8%	19	0%
CC(NC(=O)c1ccccc1)C(=O)NC1=NCCS1 (stereo not drawn)	-3	4%	-30%	2%	-12	-3%
O=C(CSc1nc2cc(Cl)ccc2s1)c1ccco1	20*	-6%	10µM*	39%	56	66%
O=C(Nc1ccccn1)Nc1ccccc1Cl	32*	-9%	16%	61%	50*	-2%
CC1CCCCC1NC(=O)CN1CCC(NC(=O)C(C)(C)C)CC1 (stereo not drawn)	·	·	·	·	·	-3%
Cc1c(C)n2c(SCC(=O)N3CCN(c4ccccc4)CC3)nnc2[nH]c1=O	·	·	?	3.3µM*	·	19%
CCn1c(C)nc2c(C)[n+](CC(=O)c3ccc(Br)cc3)ccc21	25*	-1%	?	-98%	61*	9%
Cc1ccc(C2C(C#N)=C(N)N(N(C)C)C3=C2C(=O)CCC3)cc1 (stereo not drawn)	-4	7%	-11%	-9%	-9	8%
COCCN(Cc1ccccc1)C(=S)Nc1ccc(OC(F)F)cc1	-3	?	24%	7%	-14	-3%
CCO[C@H]1OC(C(N)=O)=C[C@@H](c2csc3ccccc23)[C@@H]1CCCO	2	0%	16%	1%	15	12%
Cn1c(=Nc2ccccc2)sc2ccccc21	36*	-4%	·	0%	82	11%
Cc1cc2c3c(c1)C1(C(=O)N3C(C)(C)CC2C)C(C#N)=C(N)OC2=C1C(=O)CC(C)(C)C2 (stereo not drawn)	-3	4%	?	12µM*	-4	-8%
COCCNC(=O)CSc1nc2ccc(N3CCOCC3)cc2c(=O)n1Cc1ccc(OC)cc1	28*	-4%	?	-7%	54	75%
Cc1noc(C)c1COc1ccccc1C(=O)NCCOc1ccccc1	·	0%	?	?	·	0%
CC(=O)c1c(NCc2ccccc2)nc(=O)n(-c2ccccc2)c1C	24*	1%	-21%	27%	54	12%
O=C(c1ccco1)N1CCN(c2ccc(N3CCCCC3)nn2)CC1	·	-8%	?	-3%	·	13%
COc1ccc(CCOC(=O)c2ccc(NC(=O)CC#N)cc2)cc1	41*	-4%	0%	?	30	-9%
COc1ccc(CN(C)c2ncnc3sccc23)c(OC)c1OC	-2	2%	?	13µM*	-3	2%
COc1ccc(-c2cn3cccnc3n2)cc1NC(=O)C1CC1	1	-3%	9.3µM*	25%	-10	2%
Cc1ccccc1/C=N/Nc1nc2ccccc2c(=O)n1O	20*	9%	47%	35%	75*	71%
COc1ccc(CCN(C)c2ncnc3sccc23)cc1OC	-2	-9%	4%	-5%	-12	0%
COc1cccc(C(=O)c2c[nH]c(C(=O)NCCCN3CCOCC3)c2)c1	7	-1%	2%	-14%	14	3%
Cc1cccc(Nc2nc(N)nc(CSc3nccn3C)n2)c1	11	2%	0%	105%	51*	8%
COc1ccc(-c2nc3ccccc3c(=O)o2)cc1OC	4	9%	0%	26%	-5	8%
CC(C)=NNc1nc(-c2ccccc2)c(C)s1	36*	-1%	29%	?	104*	40%
O=C(CN1CCN(C(=O)c2ccco2)CC1)Nc1cc(C(F)(F)F)ccc1Cl	6	12%	·	1.7µM*	-2	6%
